Source: PubChem BioAssay (NCI)
The panel holds about 83,000 compounds, 20% with a hit somewhere; the sample as a whole holds those more often.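 The test compound was applied at a single concentration to cells in 96-well plates for 48 hours, and percent growth was recorded.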 Active and inactive are the calls of the source. Rule for the calls: active = growth percent below 10; inactive = the rest.

Legend:
Assay in all cases: NCI-60 one-dose screen, 48 h (100 = growth as untreated, 0 = no growth, -100 = all killed)
Conditions in all cases: 10 µM unless noted
[1] = system: SK-MEL-2 melanoma
[2] = system: EKVX NSCLC
[3] = system: UO-31 renal
[4] = system: TK-10 renal
[5] = system: ACHN renal
[6] = system: CAKI-1 renal
[7] = system: A498 renal
[8] = system: CCRF-CEM leukemia
[9] = system: MOLT-4 leukemia
[10] = system: SR leukemia
[11] = system: RPMI-8226 leukemia
[12] = system: OVCAR-8 ovarian
[13] = system: OVCAR-5 ovarian
[14] = system: OVCAR-4 ovarian
[15] = system: SK-OV-3 ovarian
[16] = system: IGROV1 ovarian
[17] = system: OVCAR-3 ovarian
[18] = system: HS 578T breast
[19] = system: NCI/ADR-RES ovarian
[20] = system: SN12C renal

Measured: growth

Cc1cc(=O)oc2cc(OCCCCOc3ccc(/C=C/C(=O)Nc4ccccc4N)cc3)ccc12
inactive: [1] 111% | [2] 60.3% | [3] 23.3% | [4] 112% | [5] 68.2% | [6] 59.8% | [7] 84.1% | [8] 10.9% | [9] 27.8% | [10] 56.4% | [11] 18.7% | [12] 85.2% | [13] 84.8% | [14] 73.1% | [15] 92.1% | [16] 81.7% | [17] 64.9% | [18] 118% | [19] 74.3%

COc1ccc(-c2nc3ccc(C(=O)NN4C(=O)c5ccc([N+](=O)[O-])cc5C4=O)cc3[nH]2)cc1
inactive: [1] 101% | [2] 90.7% | [3] 88.6% | [4] 101% | [5] 98.4% | [6] 92.6% | [7] 103% | [8] 83.3% | [9] 98.7% | [10] 89.1% | [11] 80.9% | [12] 97.5% | [13] 88.6% | [14] 101% | [15] 94.8% | [16] 101% | [17] 115% | [18] 104%

CC(C)CSc1nc(NCCc2c[nH]c3ccccc23)c(C#N)c(-c2ccc(F)cc2)n1
inactive: [1] 78.9% | [2] 45.9% | [3] 70.3% | [4] 92.4% | [5] 59.6% | [6] 49.2% | [7] 92.8% | [8] 22.1% | [9] 27.9% | [11] 31.5% | [12] 59.5% | [13] 101% | [14] 72.8% | [15] 57.9% | [16] 78.3% | [17] 76.9% | [18] 39.6%
active: [10] 3.42%

CN1CCN(c2ccc(C(=O)/C=C/c3ccc(Br)cc3)cc2)CC1
inactive: [1] 85.4% | [2] 51.8% | [20] 13.9% | [3] 18.8% | [4] 38.4% | [5] 30.8% | [6] 30.8% | [7] 96% | [8] 18.2% | [13] 39.5% | [14] 61% | [15] 15.8% | [16] 39.4% | [17] 17.7% | [18] 89.6% | [19] 45.1%
active: [11] -0.714% | [12] 2.63%

Clc1cccc(-c2ccc(OCCCN3CCN(c4ccncc4)CC3)cc2)c1
inactive: [1] 74% | [2] 11.6% | [3] 30.4% | [4] 41.9% | [5] 49.4% | [7] 65.5% | [12] 37.9% | [13] 69.7% | [14] 38.2% | [15] 30.1% | [16] 49.6%
active: [6] 5.23% | [8] -28.7% | [9] -47.4% | [10] -38.5% | [11] -39.1% | [17] 0.45% | [18] -2.27% | [19] 5.66%

COc1ccc(C(=O)/C=C/c2cccc(Br)c2)cc1S(N)(=O)=O
active: [1] -26% | [2] -68.4% | [20] -79.2% | [3] -91.8% | [4] -91.8% | [5] -95.2% | [6] -79.9% | [11] -15.9% | [12] -95.1% | [13] -92% | [14] 7.28% | [15] 8.53% | [16] -33.7% | [17] -47.7% | [19] -21.5%
inactive: [7] 93.3% | [18] 30.8%

CN(C)CCn1c2ccccc2c2nc3cc(C(F)(F)F)ccc3nc21
inactive: [1] 56.4% | [2] 64.3% | [20] 21.7% | [3] 11.9% | [4] 108% | [5] 13.5% | [6] 11% | [7] 75.8% | [9] 23.8% | [10] 11.1% | [12] 35.7% | [13] 38.8% | [14] 54.3% | [15] 41.5% | [16] 22.4% | [17] 69.2% | [18] 65.8% | [19] 30.2%

COc1ccc(NC(=O)Cn2c3c(sc2=O)[C@H]2[C@@H](O)[C@@H](O)[C@H](O)[C@@H]2CS3)cc1
inactive: [1] 101% | [2] 97.4% | [20] 98.8% | [3] 90.2% | [4] 112% | [5] 96.6% | [6] 97.2% | [7] 111% | [9] 108% | [10] 99.1% | [12] 103% | [13] 105% | [14] 106% | [15] 107% | [16] 104% | [17] 109% | [18] 107% | [19] 107%

O=C(Nc1ccc(C(F)(F)F)cc1)Nc1ccc2oc(=O)ccc2c1
inactive: [1] 30% | [2] 12.2% | [4] 36.1% | [6] 22.9% | [7] 27.4% | [8] 16.1% | [12] 15.7% | [13] 39.5% | [14] 41.7% | [15] 16% | [16] 33% | [17] 26.7% | [18] 49.7% | [19] 12.4%
active: [20] 7.6% | [3] -10.3% | [5] 6.95% | [11] -20.4%

COc1ccc(C(=O)/C=C/c2c(F)cccc2Cl)cc1S(N)(=O)=O
inactive: [1] 25.1% | [20] 12.8% | [4] 27.4% | [6] 16.4% | [7] 74% | [13] 25% | [14] 42.9% | [15] 27% | [16] 21.6% | [18] 27% | [19] 12.2%
active: [2] 8.71% | [3] 0.59% | [5] -13.8% | [8] 6.01% | [11] -10.1% | [12] 3.5% | [17] -63.4%

Clc1ccc(-c2ccc(OCCCN3CCN(c4ccncc4)CC3)cc2)cc1
active: [8] 4.35% | [9] 1.95% | [10] -21.2% | [11] -9.75%
inactive: [1] 100% | [2] 30.7% | [3] 66.3% | [4] 89.5% | [5] 87.8% | [6] 66.6% | [7] 84.7% | [12] 86.3% | [13] 96.5% | [14] 64.7% | [15] 58% | [16] 93.7% | [17] 67.4% | [18] 82.5%

Cc1cc2nc3c4ccccc4n(CC4=NCCN4)c3nc2cc1C
active: [20] -6.68% | [3] -95.2% | [5] -100% | [6] -70% | [9] -19.4% | [10] 0.0191% | [12] -21.1% | [13] -76.9% | [14] -0.803%
inactive: [1] 66.7% | [2] 60.4% | [4] 64.4% | [7] 63.8% | [15] 15.6% | [16] 16.1% | [17] 55.2% | [18] 76.4% | [19] 18.6%

COc1ccc(N2N=C(c3ccc4c(c3)OCO4)CC2c2cccc(NC(=O)CCNS(=O)(=O)c3ccc(Cl)cc3)c2)cc1 (centres undefined)
inactive: [1] 44.5% | [2] 13.1% | [3] 35.3% | [4] 51.9% | [5] 24.9% | [6] 30.4% | [8] 18.7% | [9] 10.3% | [11] 23.2% | [12] 49.1% | [13] 68.4% | [14] 51.6% | [15] 46.1% | [16] 61.1% | [17] 61.8% | [18] 13.4%
active: [7] -4.53% | [10] 3.71%

CC1(C)CC[C@]2(C(=O)Nc3ccc(Br)cc3)CC[C@]3(C)C(=CCC4[C@@]5(C)C[C@@H](O)[C@H](O)[C@@](C)(CO)C5CC[C@]43C)C2C1 (some centres undefined)
inactive: [2] 15.5% | [3] 21.1% | [4] 22.5% | [5] 17.7% | [6] 20.6% | [12] 25.6% | [16] 38.2% | [19] 14.7%
active: [1] -19.8% | [7] -45.2% | [8] -19.8% | [9] -10.5% | [10] -9.66% | [11] -33.5% | [13] -21.8% | [14] 5.44% | [15] 4.34% | [17] -4.06% | [18] -0.476%

Cc1sc(C(NC(=O)OCCn2c([N+](=O)[O-])cnc2C)C(F)(F)Cl)nc1-c1ccc(OC(F)(F)F)cc1 (centres undefined)
active: [1] -90.7% | [2] -98% | [3] -95.5% | [4] -91.7% | [5] -98.5% | [6] -76.6% | [7] -89.7% | [8] -17.4% | [9] 2.22% | [10] 5.16% | [11] 2.36% | [12] -65.9% | [13] -96% | [14] -37.7% | [15] -84.8% | [16] -80.6% | [17] -59.6% | [18] -31.1%

CC1(C)CC[C@]2(C(=O)Nc3ccccc3)CC[C@]3(C)C(=CCC4[C@@]5(C)C[C@@H](O)[C@H](O)[C@@](C)(CO)C5CC[C@]43C)C2C1 (some centres undefined)
active: [9] 5.99% | [11] 9.08%
inactive: [1] 59.8% | [2] 52.9% | [3] 47.3% | [4] 86.7% | [5] 59.9% | [6] 44.1% | [7] 56.9% | [8] 30.4% | [10] 15.2% | [12] 62.7% | [13] 86.2% | [14] 58.9% | [15] 65.5% | [16] 79% | [17] 73.4% | [18] 62.8% | [19] 61.4%

COc1ccc(-c2nnc3ccc(N/N=C/c4ccc(C)cc4)nn23)cc1
inactive: [1] 108% | [2] 68.2% | [20] 76.9% | [3] 33.5% | [4] 82.7% | [5] 59% | [6] 54.6% | [7] 109% | [8] 91.8% | [11] 94% | [12] 41.4% | [13] 115% | [14] 36.9% | [15] 79.8% | [16] 100% | [17] 15.6% | [18] 29.1% | [19] 25.8%
